The text below walks through data of PubChem BioAssay AID449734 (Southern Research Specialized Biocontainment Screening …, 2010).

Active and inactive are the calls of the source. The rule behind the calls is not given here.

The test in a line: S. typhi GFP reporter counter-screen inhibition, late-stage follow-up, counter-screen for PhoP regulon inhibitor project, round 4, purified and synthesized compounds (AID 449734). For orientation: Counterscreens check selectivity or assay interference.

As to `O=C(NC1CCCCC1)N1CCCN(Cc2ccccc2F)C1`, the result was inactive. As for `FC(F)(F)c1ccc(NC(=S)NCc2ccc(Cl)cc2)cc1`, the molecule was classed as inactive. To `S=C(NCc1ccc(Cl)cc1)NN1CCOCC1` belongs “inactive”.

For the molecule `Cc1ccccc1NC(=O)N1CCCN(Cc2ccccc2F)C1`, the outcome was inactive. Take `S=C(NCc1ccc(Cl)cc1)Nc1ccccn1`: the molecule was called inactive. Take `S=C(NCc1ccc(Cl)cc1)Nc1ccccc1Br`: the molecule was called inactive. Take `FC(F)(F)c1ccccc1NC(=S)NCc1ccc(Cl)cc1`: the molecule was classed as inactive. To `S=C(NCc1ccc(Cl)cc1)Nc1ccc(I)cc1` belongs “inactive”; to `COc1cccc(CNC(=S)Nc2ccncc2)c1`, “inactive”. The result for `S=C(NCc1ccc(Cl)cc1)Nc1cccc(Br)c1` reads “inactive”; that for `S=C(NCc1ccc(Cl)cc1)NC1CCOCC1`, “inactive”; that for `CN1CCN(C(=S)NCc2ccc(Cl)cc2)CC1`, “inactive”. The result for `O=C(Nc1ccc(Cl)cc1)N1CCCN(Cc2cccc(Br)c2)C1` reads “inactive”; that for `O=C(Nc1ccc(Cl)cc1)N1CCCN(Cc2cccc(F)c2)C1`, “inactive”. As for `S=C(NCc1ccc(Cl)cc1)Nc1ccncn1`, the outcome was inactive. Consider `N#Cc1ccc(CN2CCCN(C(=O)Nc3ccc(Cl)cc3)C2)cc1`, for which the outcome was inactive. To `O=C(Nc1ccc(Cl)cc1)N1CCN(Cc2ccccc2F)C1` belongs “inactive”; to `S=C(NCc1ccc(Cl)cc1)Nc1ccccc1I`, “inactive”.

For the molecule `S=C(NCc1ccccc1)NCc1ccc(Cl)cc1`, the outcome was inactive. To `S=C(NCc1ccc(Cl)cc1)NC1CCCCC1` belongs “inactive”.
